Measurements as given in PubChem BioAssay (Tox21).
Values joined by “and” are separate entries in the source; they are usually repeats but may differ in a detail not shown here. Equal entries are not always repeated. Results filed as inconclusive are left out. Active and inactive are the calls of the source. Unless noted, calls follow the shape of the dose curve; as a rule, active = well fitted curve in the direction sought with a large enough effect in the repeat runs; inconclusive = weak or mixed curves; inactive = no such curve, though single readings can be large; an effect the other way counts as inactive or inconclusive.

Legend:
[1] = qHTS assay to identify small molecule antagonists of the estrogen receptor alpha (ER-alpha) signaling pathway using the BG1 cell line in the presence of 0.1 nM 17-beta-estradiol - cell viability counter screen (AID 1259241); also: nearly all actives have a fitted effect of over 40% in size; also: potency is read from the fitted curve at half-maximal effect
Procedure, shortened: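 Cytotoxicity counter-screen: live-cell protease activity measured by fluorescence (30 min reagent step) in the same wells. Cells were VM7Luc4E2 with endogenous ER-alpha and ERE-driven luciferase, treated 22 hr at 37C alongside 0.1 nM 17beta-estradiol final.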

[2] = qHTS assay to identify small molecule HDAC inhibitors (AID 1259364); also: potency is read from the fitted curve at half-maximal effect;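 also: wild-type HCT-116 cells with endogenous class I/II HDAC activity; nearly all actives have a fitted effect of over 45% in size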
Procedure, shortened: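 After a 2 hr compound incubation (37C, 5% CO2), HCT-116 cells seeded at 1,500/well the day before received HDAC-Glo reagent; signal read as luminescence after 30 min at room temperature.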

[3] = qHTS assay to identify small molecule HDAC inhibitors - cell viability counter screen (AID 1259365); also: series mostly up to about 92 µM; nearly all actives have a fitted effect of over 50% in size
Procedure, shortened: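 CellTiter-Glo luminescence (30 min, room temperature) reported viability after a 2 h compound exposure at 37 C. Cells: wild-type HCT-116, 1,500 per well, seeded the night before.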

[4] = qHTS assay to identify small molecule agonists of the sonic hedgehog signaling (Shh) pathway - cell viability counter screen (AID 1259366); also: nearly all actives have a fitted effect of over 50% in size; also: potency is read from the fitted curve at half-maximal effect
Procedure, shortened: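 Cytotoxicity counter screen: CellTiter-Fluor reagent added after 23 h compound exposure, then 1 h at 37C and fluorescence read. Cells were 3T3 Gli1-Luc, seeded 2,000 per well and dosed 4 h post-plating.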

[5] = qHTS assay to identify small molecule antagonists of the sonic hedgehog signaling (Shh) pathway - cell viability counter screen (AID 1259367); also: nearly all actives have a fitted effect of over 55% in size; also: potency is read from the fitted curve at half-maximal effect
Procedure, shortened: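 CellTiter-Fluor signal in conditioned medium-stimulated 3T3 Gli1-Luc cells, 23 hr compound exposure, 37C.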

[6] = qHTS assay to identify small molecule agonists of the sonic hedgehog signaling (Shh) pathway (AID 1259368; calls by dose curve;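 also: NIH/3T3-derived 3T3Gli1-Luc cells carrying a stable Gli1-driven firefly luciferase reporter; series mostly up to about 92 µM; nearly all actives have a fitted effect of over 15% in size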)
Procedure, shortened: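 Stable NIH/3T3 Gli1-Luc reporter clone; 24 hr cpd exposure after a 4 hr settling period; luminescence endpoint.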

[7] = qHTS assay to identify small molecule antagonists of the sonic hedgehog signaling (Shh) pathway (AID 1259369; calls by dose curve; also: nearly all actives have a fitted effect of over 45% in size; also: potency is read from the fitted curve at half-maximal effect)
Procedure, shortened: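 Gli1 transcriptional reporter (firefly Luc) in NIH/3T3 background, conditioned-medium activated. 24hr exposure, luminescence endpoint.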

[8] = qHTS assay to identify small molecule agonists of the androgen receptor (AR) signaling pathway in the presence of an antagonist - cell viability counter screen (AID 1259379); also: nearly all actives have a fitted effect of over 25% in size; also: potency is read from the fitted curve at half-maximal effect
Procedure, shortened: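 Counter screen for cell viability run in parallel with the AR agonist-mode luciferase assay. MDA-kb2 cells were co-treated with nilutamide (3.0uM final) and compounds, then incubated 16 hr at 37C, and CellTiter-Fluor fluorescence was measured.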

[9] = qHTS assay to identify small molecule agonists of the estrogen receptor beta (ER-beta) signaling pathway - cell viability counter screen (AID 1259380); also: nearly all actives have a fitted effect of over 30% in size; also: potency is read from the fitted curve at half-maximal effect
Procedure, shortened: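 In this qHTS counter screen, HEK293T cells carrying an ER-beta/UAS beta-lactamase reporter, grown in 2% charcoal-stripped FBS, received compound for 16 hr; ATP-based CellTiter-Glo luminescence was then read after 30 min at room temperature.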

[10] = qHTS assay to identify small molecule antagonists of the estrogen receptor beta (ER-beta) signaling pathway - cell viability counter screen (AID 1259382);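 also: HEK293T cells carrying ER-beta-UAS-bla reporter stimulated with estradiol; series mostly up to about 92 µM; nearly all actives have a fitted effect of over 55% in size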
Procedure, shortened: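 HEK293T ER-beta-UAS-bla, 2% charcoal-stripped FBS; compounds + 1nM E2 16 hr 37C; CellTiter-Glo luminescence, 30 min RT.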

[11] = qHTS assay to identify small molecule agonists or antagonists of the thyroid stimulating hormone receptor (TSHR) signaling pathway - wild type cell line counter screen (AID 1259384; calls by dose curve)
Procedure, shortened: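 Counter screen in untransfected Hek293: compounds (15-point titration, triplicate) plus phosphodiesterase inhibitor Ro20-1724 added after 18 h plating; 30 min RT. Intracellular cAMP via competitive d2/cryptate immunoassay, 1 h incubation.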

[12] = molecular target: Thyrotropin receptor (Homo sapiens) (UniProt P16473); experiment: qHTS assay to identify small molecule antagonists of the thyroid stimulating hormone receptor (TSHR) signaling pathway (AID 1259385; calls by dose curve; also: nearly all actives have a fitted effect of over 20% in size)
Chain of Thyrotropin receptor (Homo sapiens) (P16473 whole entry, looked up): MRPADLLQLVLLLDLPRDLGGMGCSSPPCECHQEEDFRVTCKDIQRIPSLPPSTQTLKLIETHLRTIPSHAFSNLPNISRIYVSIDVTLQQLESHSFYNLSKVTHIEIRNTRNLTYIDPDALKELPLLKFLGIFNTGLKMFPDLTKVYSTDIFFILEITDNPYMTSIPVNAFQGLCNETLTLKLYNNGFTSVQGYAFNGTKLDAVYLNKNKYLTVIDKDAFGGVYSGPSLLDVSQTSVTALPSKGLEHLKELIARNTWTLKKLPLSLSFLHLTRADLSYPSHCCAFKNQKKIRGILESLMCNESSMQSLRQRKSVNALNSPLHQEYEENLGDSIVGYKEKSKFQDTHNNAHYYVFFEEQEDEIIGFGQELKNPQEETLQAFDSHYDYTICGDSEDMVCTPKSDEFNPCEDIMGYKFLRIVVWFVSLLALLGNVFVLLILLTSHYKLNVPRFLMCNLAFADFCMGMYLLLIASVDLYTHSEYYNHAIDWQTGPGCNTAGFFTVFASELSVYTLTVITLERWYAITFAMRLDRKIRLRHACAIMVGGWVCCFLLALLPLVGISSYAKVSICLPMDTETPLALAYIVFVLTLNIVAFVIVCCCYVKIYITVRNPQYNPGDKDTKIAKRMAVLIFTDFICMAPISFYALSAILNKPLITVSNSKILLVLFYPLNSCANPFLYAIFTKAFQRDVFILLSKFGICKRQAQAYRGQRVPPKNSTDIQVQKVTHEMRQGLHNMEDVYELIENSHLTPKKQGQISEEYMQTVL
Procedure, shortened: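 Antagonist mode: compound-treated TSHR-expressing HEK293 cells were stimulated with 1.5 ng/mL TSH (final) in presence of Ro20-1724 for 30 min at RT. HTRF cAMP detection after 1 h; each compound tested at 15 concentrations, triplicate.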

[13] = molecular target: Estrogen receptor beta (Homo sapiens) (UniProt Q92731); experiment: qHTS assay to identify small molecule agonists of the estrogen receptor beta (ER-beta) signaling pathway (AID 1259377; active = well fitted activation curve with a large enough effect in the signal ratio in the repeat runs, not every such curve was filed as active; the % refers to the signal ratio)
Chain of Estrogen receptor beta (Homo sapiens) (Q92731 whole entry, looked up): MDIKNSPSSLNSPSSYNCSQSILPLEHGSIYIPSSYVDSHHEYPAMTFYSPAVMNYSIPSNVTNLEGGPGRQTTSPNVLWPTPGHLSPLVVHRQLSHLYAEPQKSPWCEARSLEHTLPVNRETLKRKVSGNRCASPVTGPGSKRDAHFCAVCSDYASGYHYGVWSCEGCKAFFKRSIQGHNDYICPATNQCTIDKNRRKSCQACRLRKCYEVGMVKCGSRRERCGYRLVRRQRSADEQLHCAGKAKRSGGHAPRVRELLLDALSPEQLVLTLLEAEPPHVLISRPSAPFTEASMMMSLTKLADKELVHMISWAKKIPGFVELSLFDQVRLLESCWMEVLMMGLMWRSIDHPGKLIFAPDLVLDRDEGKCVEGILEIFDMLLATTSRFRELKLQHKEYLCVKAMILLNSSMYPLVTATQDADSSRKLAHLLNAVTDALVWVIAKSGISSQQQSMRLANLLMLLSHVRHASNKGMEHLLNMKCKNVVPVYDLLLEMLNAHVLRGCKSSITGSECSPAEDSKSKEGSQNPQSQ
Procedure, shortened: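 Ratiometric beta-lactamase FRET read-out came after 2 h substrate loading at room temperature. It followed 16 h compound treatment at 37C of GripTite HEK293T cells carrying a UAS-bla reporter, plated in 2% charcoal-stripped FBS medium.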

[14] = molecular target: Estrogen receptor beta (Homo sapiens) (UniProt Q92731); experiment: qHTS assay to identify small molecule antagonists of the estrogen receptor beta (ER-beta) signaling pathway (AID 1259378; active = well fitted inhibition curve with a large enough effect in the signal ratio in the repeat runs, not every such curve was filed as active; the % refers to the signal ratio; also: potency is read from the fitted curve at half-maximal effect)
Procedure, shortened: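 Antagonist mode: compounds added to beta-lactamase reporter HEK293T ER-beta-UAS cells stimulated with E2 (1nM final), 16 hr at 37C. LiveBLAzer B/G FRET substrate, 2 hours room temperature, fluorescence read-out.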

[15] = molecular target: Estrogen receptor (Homo sapiens) (UniProt P03372); experiment: qHTS assay to identify small molecule antagonists of the estrogen receptor alpha (ER-alpha) signaling pathway using the BG1 cell line in the presence of 0.1 nM 17-beta-estradiol (AID 1259244); also: nearly all actives have a fitted effect of over 50% in size
Chain of Estrogen receptor (Homo sapiens) (P03372 whole entry, looked up): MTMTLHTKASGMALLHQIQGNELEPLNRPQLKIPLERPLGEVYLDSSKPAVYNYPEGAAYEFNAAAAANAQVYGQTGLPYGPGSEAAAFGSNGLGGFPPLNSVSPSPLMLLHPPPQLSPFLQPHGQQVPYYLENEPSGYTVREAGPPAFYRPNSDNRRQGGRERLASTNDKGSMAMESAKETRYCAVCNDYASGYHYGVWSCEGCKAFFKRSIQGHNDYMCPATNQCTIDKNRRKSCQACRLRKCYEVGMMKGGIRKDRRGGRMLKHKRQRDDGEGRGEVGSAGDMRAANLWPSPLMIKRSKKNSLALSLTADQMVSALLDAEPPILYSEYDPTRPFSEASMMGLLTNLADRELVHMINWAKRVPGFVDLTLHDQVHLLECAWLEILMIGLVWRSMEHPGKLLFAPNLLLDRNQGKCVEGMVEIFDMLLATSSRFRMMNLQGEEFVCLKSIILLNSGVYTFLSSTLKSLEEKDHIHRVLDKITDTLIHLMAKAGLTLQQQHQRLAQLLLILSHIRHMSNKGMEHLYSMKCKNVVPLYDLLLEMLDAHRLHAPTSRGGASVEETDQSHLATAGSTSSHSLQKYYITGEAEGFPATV
Procedure, shortened: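 Seeding of stripped-serum-adapted VM7Luc4E2 cells, 24 h attachment, compound transfer, then 0.1 nM final 17beta-estradiol; after 22 h incubation, ONE-Glo reagent and luminescence reading.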

[16] = molecular target: Estrogen receptor (Homo sapiens) (UniProt P03372); experiment: qHTS assay to identify small molecule agonists of the estrogen receptor alpha (ER-alpha) signaling pathway in the presence of an antagonist (AID 1259383; calls by dose curve; also: nearly all actives have a fitted effect of over 15% in size; also: potency is read from the fitted curve at half-maximal effect; as to activation: top concentration of the series differs between compounds)
Procedure, shortened: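 ER-alpha agonism measured under antagonist challenge: 10.0nM ICI-182,780 (final) plus compound, 15 concentrations, 22hr, VM7Luc4E2 ERE-luciferase cells. Read by luminescence.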

Measured: Potency

CO[Si](CCCNc1ccccc1)(OC)OC
inactive: [1] | [2] | [3] | [4] | [5] | [6] | [7] | [8] | [9] | [10] | [11] | [12]

C1CCCC1
inactive: [1] | [2] | [3] | [4] | [5] | [6] | [7] | [13] | [14] | [8] | [9] | [10] | [12]

Oc1ccc(N=Nc2ccccc2)cc1
active: [2] 2.77 µM | [4] 27.7 µM | [7] 43.8 µM | [8] 24.7 µM | [16] 24.7 µM
inactive: [1] | [15] | [6] | [12]

CCCCCCOC(=O)c1ccc(O)cc1
inactive: [1] | [15] | [3] | [13] | [8] | [10] | [12]
active: [2] 24.4 µM and 27.3 µM | [16] 27.3 µM

CC[C@H]1O[C@]2(CC[C@@H]1C)C[C@@H]1C[C@@H](C/C=C(\C)C[C@@H](C)/C=C/C=C3\CO[C@@H]4[C@H](O)C(C)=C[C@@H](C(=O)O1)[C@]34O)O2
inactive: [1] | [2] | [5] | [6] | [7] | [16] | [11] | [12]
active: [8] 60.6 µM | [9] 24.1 µM

Nc1c(Cl)cc(Cl)cc1Cl
inactive: [1] | [2] | [3] | [4] | [5] | [6] | [7] | [8] | [9] | [10] | [11] | [12]

On1ccccc1=S
inactive: [3] | [6] | [12]
active: [1] 9.59 µM | [2] 12.1 µM | [4] 1.71 µM | [5] 3.03 µM | [7] 0.762 µM | [14] 0.428 µM | [9] 0.539 µM

CCCCN1C(=O)[C@@H]([C@H](O)C2CCCCC2)NC(=O)C12CCN(Cc1ccc(Oc3ccc(C(=O)O)cc3)cc1)CC2
inactive: [1] | [2] | [3] | [6] | [13] | [10] | [16] | [11] | [12]

[Cl][Au]([Cl])[Cl]
inactive: [2] | [3] | [6]
active: [1] 68.6 µM | [4] 3.86 µM | [5] 4.86 µM | [7] 0.172 µM | [8] 54.5 µM
